Results on ten compounds are retold here after paper PMC5540273 (PLoS ONE, 2017).

One experiment deals with CSNK1G1. The note with it: concentration: 1 μM,replicates: in singlicate; n = 1.
Another experiment deals with CSNK1G2. To be noted: concentration: 1 μM,replicates: in singlicate; n = 1.
The test system of the next experiment is CSNK1G3. The note with it: concentration: 1 μM,replicates: in singlicate; n = 1.
For a further experiment, the system named is CSNK2A1. The note with it: concentration: 1 μM,replicates: in singlicate; n = 1.
The test system of a further experiment is CSNK2A2. To be noted: concentration: 1 μM,replicates: in singlicate; n = 1.
The test system of a further experiment is T1, CTK.
T1 construct: gene MATK
To be noted: concentration: 1 μM,replicates: in singlicate; n = 1.

The subject of the next experiment is DAPK1. The note with it: concentration: 1 μM,replicates: in singlicate; n = 1.
For another experiment, the system named is DAPK2. To be noted: concentration: 1 μM,replicates: in singlicate; n = 1.
In another experiment the test system is DAPK3. To be noted: concentration: 1 μM,replicates: in singlicate; n = 1.
Another experiment has as its system T2, DCAMKL1.
T2 construct: gene DCLK1
To be noted: concentration: 1 μM,replicates: in singlicate; n = 1.

The test system of another experiment is T3, DCAMKL2.
T3 construct: gene DCLK2
The note with it: concentration: 1 μM,replicates: in singlicate; n = 1.

The test system of a further experiment is T4, DCAMKL3.
T4 construct: gene DCLK3
The note with it: concentration: 1 μM,replicates: in singlicate; n = 1.

The next experiment deals with DDR1. To be noted: concentration: 1 μM,replicates: in singlicate; n = 1.
The subject of a further experiment is DDR2. The note with it: concentration: 1 μM,replicates: in singlicate; n = 1.
The next experiment relates to T5, DLK.
T5 construct: gene MAP3K12
The note with it: concentration: 1 μM,replicates: in singlicate; n = 1.

Another experiment relates to T6, DMPK2.
T6 construct: gene CDC42BPG
To be noted: concentration: 1 μM,replicates: in singlicate; n = 1.

A further experiment concerns DMPK. To be noted: concentration: 1 μM,replicates: in singlicate; n = 1.
The next experiment concerns T7, DRAK1.
T7 construct: gene STK17A
To be noted: concentration: 1 μM,replicates: in singlicate; n = 1.

A further experiment deals with T8, DRAK2.
T8 construct: gene STK17B
The note with it: n = 1.

The next experiment concerns DYRK1A. The note with it: concentration: 1 μM,replicates: in singlicate; n = 1.
Setting [1] is: concentration: 1 μM,replicates: in singlicate.

Read-outs that look alike come from different tables or passages of the source.
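Further: KINOMEscan kinase panel screen.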

Consider `Cl.c1ccc(Oc2ccc(Nc3ccnc4cc(-c5ccc(CN6CCNCC6)o5)ccc34)cc2)nc1` [GW567142], for which the “%Inh” value in the experiment on CSNK1G1 is listed as 0%; in the experiment on CSNK1G2 it was 0%; with CSNK1G3, 32%; in the experiment on CSNK2A1, 0%; in the experiment with CSNK2A2, 3%; in the experiment with CTK, 10%. Also, the “%Inh” value in the experiment with DAPK1 came to 19%; in the experiment with DAPK2 it was 0%; with DAPK3, 21%; with DCAMKL1, 11%; with DCAMKL2, 0%; in the experiment on DCAMKL3, 36%. For the same compound, the “%Inh” value stood at 70% in the experiment with DDR1; 27% in the experiment with DDR2; 41% in the experiment with DLK; 0% with DMPK2; 0% in the experiment on DMPK; 9% with DRAK1. Besides, the “%Inh” value is 0% in the experiment on DRAK2 (setting [1]) and 1% in the experiment on DYRK1A.
Take `COC(=O)c1cccc(NC(=O)NC2CCN(c3ccnc(Nc4cc(OC)c(OC)c(OC)c4)n3)C2)c1` (centres unmarked) [GSK1379767]: the “%Inh” value in the experiment on CSNK1G1 is 16%; with CSNK1G2 it was 0%; in the experiment with CSNK1G3, 19%; in the experiment with CSNK2A1 it was 1%; with CSNK2A2, 29%; in the experiment on CTK, 0%. For the same compound, the “%Inh” value in the experiment on DAPK1 is 2%; in the experiment with DAPK2, 0%; with DAPK3 it was 21%; in the experiment on DCAMKL1 it was 4%; with DCAMKL2 it was 0%; with DCAMKL3 it was 0%. Besides, the “%Inh” value in the experiment on DDR1 came to 13%; with DDR2 it was 55%; in the experiment with DLK, 61%; in the experiment with DMPK2, 27%; in the experiment on DMPK it was 0%; in the experiment with DRAK1, 0%. Also, the “%Inh” value with DRAK2 (setting [1]) and in the experiment on DYRK1A was 0% throughout.
Regarding `COc1cc2nccc(Nc3ccc(Oc4ccccc4)cc3)c2cc1OC.Cl` [GI261656], the “%Inh” value with CSNK1G1 amounted to 0%; in the experiment on CSNK1G2 it was 0%; with CSNK1G3, 25%; in the experiment with CSNK2A1 it was 0%; in the experiment with CSNK2A2 it was 24%; in the experiment with CTK it was 0%. Further, the “%Inh” value in the experiment with DAPK1 stood at 0%; in the experiment on DAPK2, 0%; in the experiment on DAPK3 it was 2%; with DCAMKL1 it was 0%; in the experiment on DCAMKL2 it was 0%; in the experiment with DCAMKL3, 1%. Also, the “%Inh” value with DDR1 is 0%; with DDR2, 22%; with DLK it was 34%; in the experiment with DMPK2 it was 6%; in the experiment on DMPK it was 0%; with DRAK1, 0%. Besides, the “%Inh” value in the experiment with DRAK2 (setting [1]) and with DYRK1A was 0% in each case.
In the case of `O=C(NOCC1CC1)c1cc(Br)c(F)c(F)c1Nc1ccc(I)cc1Cl`, the “%Inh” value in the experiment on CSNK1G1 was 0%; in the experiment on CSNK1G2, 0%; in the experiment with CSNK1G3, 9%; in the experiment on CSNK2A1, 14%; with CSNK2A2, 6%; with CTK, 0%. Besides, the “%Inh” value in the experiment on DAPK1 is recorded as 29%; in the experiment with DAPK2, 0%; in the experiment with DAPK3, 0%; in the experiment with DCAMKL1 it was 22%; with DCAMKL2, 2%; in the experiment on DCAMKL3, 0%. Also, the “%Inh” value in the experiment with DDR1 amounted to 0%; with DDR2, 22%; in the experiment on DLK, 0%; in the experiment with DMPK2 it was 0%; in the experiment with DMPK it was 0%; with DRAK1, 0%. Further, the “%Inh” value in the experiment on DRAK2 (setting [1]) and in the experiment with DYRK1A was 0% each time.
For the compound `CN(c1ccc2c(c1)nc(NCc1ccc(F)cc1)n2C)c1ccnc(Nc2ccc(CS(C)(=O)=O)cc2)n1.Cl` [GW813244], the “%Inh” value in the experiment with CSNK1G1 turned out to be 0%; with CSNK1G2, 6%; in the experiment with CSNK1G3, 0%; in the experiment on CSNK2A1 it was 0%; in the experiment on CSNK2A2, 24%; with CTK it was 14%. Further, the “%Inh” value with DAPK1 was found to be 5%; in the experiment with DAPK2 it was 7%; in the experiment on DAPK3, 0%; in the experiment on DCAMKL1 it was 28%; in the experiment with DCAMKL2 it was 0%; in the experiment with DCAMKL3, 0%. The “%Inh” value came out at 98.4% in the experiment with DDR1; 100% in the experiment on DDR2; 0% in the experiment with DLK; 0% in the experiment with DMPK2; 0% in the experiment on DMPK; 15% in the experiment on DRAK1. For the same compound, the entries for the “%Inh” value in the experiment with DRAK2 (setting [1]) and with DYRK1A were 7% and 0%, respectively.
As for `c1ccc(Oc2ccc(Nc3ccnc4ccc(-c5ccccn5)cc34)cc2)cc1` [GW407034], the “%Inh” value in the experiment with CSNK1G1 was 11%; in the experiment on CSNK1G2 it was 0%; in the experiment with CSNK1G3 it was 10%; in the experiment on CSNK2A1, 0%; in the experiment with CSNK2A2 it was 14%; in the experiment with CTK it was 0%. For the same compound, the “%Inh” value with DAPK1 was 0%; in the experiment with DAPK2 it was 0%; with DAPK3, 5%; in the experiment with DCAMKL1 it was 9%; with DCAMKL2 it was 0%; in the experiment on DCAMKL3 it was 0%. The “%Inh” value in the experiment on DDR1 is listed as 14%; in the experiment on DDR2, 0%; in the experiment with DLK, 49%; in the experiment with DMPK2, 15%; in the experiment with DMPK, 0%; in the experiment with DRAK1, 0%. Also, the “%Inh” value in the experiment with DRAK2 (setting [1]) worked out at 0%; with DYRK1A, 24%.
Take `CC(=O)Nc1ccc(-c2cc3ncnc(SCC(=O)O)c3s2)cc1`: the “%Inh” value stood at 15% in the experiment on CSNK1G1; 0% with CSNK1G2; 8% with CSNK1G3; 75% in the experiment with CSNK2A1; 68% in the experiment with CSNK2A2; 14% in the experiment on CTK. In addition, the “%Inh” value turned out to be 23% in the experiment with DAPK1; 8% with DAPK2; 9% in the experiment on DAPK3; 0% with DCAMKL1; 24% in the experiment with DCAMKL2; 12% with DCAMKL3. For the same compound, the “%Inh” value is given as 0% in the experiment with DDR1; 10% in the experiment on DDR2; 2% in the experiment on DLK; 0% with DMPK2; 7% in the experiment with DMPK; 97.9% in the experiment with DRAK1. Besides, the “%Inh” value is on record as 100% with DRAK2 (1 µM) and 66% with DYRK1A.
Regarding `NC(=O)Nc1sc(-c2ccc(F)cc2)cc1C(N)=O` [GW789449], the “%Inh” value with CSNK1G1 was found to be 0%; in the experiment on CSNK1G2, 0%; with CSNK1G3, 0%; in the experiment on CSNK2A1 it was 49%; in the experiment with CSNK2A2, 81%; with CTK it was 22%. The “%Inh” value in the experiment on DAPK1 is recorded as 32%; in the experiment on DAPK2, 0%; with DAPK3, 38%; in the experiment on DCAMKL1, 0%; with DCAMKL2 it was 0%; in the experiment on DCAMKL3, 0%. For the same compound, the “%Inh” value with DDR1 was 11%; with DDR2 it was 39%; in the experiment on DLK, 38%; in the experiment with DMPK2, 0%; in the experiment on DMPK, 0%; in the experiment with DRAK1, 43%. For the same compound, the “%Inh” value with DRAK2 (setting [1]) stood at 70%; in the experiment on DYRK1A it was 23%.
Consider `O=C(Nc1n[nH]c2cc(-c3ccco3)ccc12)C1CC1` [SB-737447], for which the “%Inh” value turned out to be 0% in the experiment on CSNK1G1; 0% in the experiment with CSNK1G2; 15% in the experiment on CSNK1G3; 31% in the experiment with CSNK2A1; 68% in the experiment on CSNK2A2; 34% with CTK. For the same compound, the “%Inh” value in the experiment with DAPK1 is listed as 0%; in the experiment on DAPK2, 7%; in the experiment on DAPK3, 10%; in the experiment with DCAMKL1 it was 7%; in the experiment with DCAMKL2, 1%; in the experiment on DCAMKL3 it was 0%. Also, the “%Inh” value with DDR1 worked out at 0%; with DDR2 it was 0%; with DLK, 0%; in the experiment with DMPK2, 0%; with DMPK, 0%; in the experiment with DRAK1 it was 27%. Also, the results for the “%Inh” value in the experiment with DRAK2 (setting [1]) and in the experiment with DYRK1A were 0% and 16%, respectively.
`COc1cc2c(Nc3ccc(NC(=O)c4ccccc4)cc3)ncnc2cc1OCCCN1CCOCC1` [GSK301329]: the “%Inh” value with CSNK1G1 was found to be 0%; in the experiment on CSNK1G2, 0%; in the experiment with CSNK1G3 it was 3%; in the experiment on CSNK2A1, 9%; in the experiment on CSNK2A2, 14%; with CTK, 32%. Also, the “%Inh” value with DAPK1 came to 0%; with DAPK2, 0%; with DAPK3 it was 0%; in the experiment with DCAMKL1, 13%; with DCAMKL2, 26%; with DCAMKL3, 0%. In addition, the “%Inh” value in the experiment with DDR1 is on record as 0%; in the experiment on DDR2 it was 0%; in the experiment with DLK it was 89%; with DMPK2, 0%; in the experiment with DMPK it was 0%; with DRAK1, 0%. In addition, the “%Inh” value was 0% with DRAK2 (setting [1]) and 25% with DYRK1A.
